Source: PubChem BioAssay (Tox21)
Results filed as inconclusive are left out. Unmarked numbers belong to inactive results. The source made the active and inactive calls. Unless noted, calls come from the whole dose curve.

Molecular target: Estrogen receptor (Homo sapiens) (UniProt P03372)
Assay: qHTS assay to identify small molecule antagonists of the estrogen receptor alpha (ER-alpha) signaling pathway (AID 743069; active = well fitted curve in the direction sought with a large enough effect in the signal ratio in the repeat runs, not every such curve was filed as active; the % refers to the signal ratio)
Conditions: HEK293 ER-alpha-UAS-bla, beta-lactamase ratio, antagonist mode; series mostly up to 69.4 µM; activity, negative = inhibition: at the top concentration
In short: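 In this cell-based reporter format, GripTite HEK293 cells harbouring ER-alpha-UAS-bla were grown overnight with 2% charcoal-stripped FBS, dosed with DMSO-dissolved compounds, then challenged with 17beta-estradiol. After 18 hr at 37C, beta-lactamase activity was detected by FRET fluorescence.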
% is set by controls: 0 for no effect and ±100 for the full control effect.

Chain of Estrogen receptor (Homo sapiens) (P03372 whole entry, looked up): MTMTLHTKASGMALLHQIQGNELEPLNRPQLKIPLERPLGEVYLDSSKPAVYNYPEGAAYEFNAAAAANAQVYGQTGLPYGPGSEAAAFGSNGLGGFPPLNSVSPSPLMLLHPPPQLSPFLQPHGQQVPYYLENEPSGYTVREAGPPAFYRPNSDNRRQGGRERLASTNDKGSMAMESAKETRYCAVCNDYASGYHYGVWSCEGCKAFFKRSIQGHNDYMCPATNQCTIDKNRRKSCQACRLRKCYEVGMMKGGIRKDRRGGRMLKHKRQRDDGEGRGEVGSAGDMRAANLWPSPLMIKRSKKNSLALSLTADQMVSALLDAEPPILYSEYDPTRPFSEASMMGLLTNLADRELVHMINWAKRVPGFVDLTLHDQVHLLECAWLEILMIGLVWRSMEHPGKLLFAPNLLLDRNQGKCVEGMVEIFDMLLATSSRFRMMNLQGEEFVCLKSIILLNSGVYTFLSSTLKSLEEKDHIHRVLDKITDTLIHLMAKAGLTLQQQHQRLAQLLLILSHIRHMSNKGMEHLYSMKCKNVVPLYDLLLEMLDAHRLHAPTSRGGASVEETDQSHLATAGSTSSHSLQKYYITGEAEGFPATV

Structure (SMILES) | activity, negative = inhibition
CCOC(=O)NC(O)C(Cl)(Cl)Cl (stereo not drawn) | -3.96%
O=S(=O)(Cl)Cl | -25.8%
C=CCN1C[C@H](C)N([C@H](c2ccc(C(=O)N(CC)CC)cc2)c2cccc(OC)c2)C[C@H]1C | -6.15%
CC(C)C1(C)N=C(c2ncccc2C(=O)O)NC1=O (stereo not drawn) | 13.3%
NC(=S)c1c(Cl)cccc1Cl | -2.31%
CC(C)(C)NCC(O)c1cc(Cl)c(N)c(C(F)(F)F)c1 (stereo not drawn) | 11.7%
CCOc1cccc(C2(N3CCN(c4ccccc4)CC3)CCC(C)CC2)c1 (stereo not drawn) | -2.69%
C[C@H](N)[C@H](O)c1ccc(O)c(O)c1 | 10.2%
CCCCCCCCCCCCCCCl | 4.33% [at 79.1 µM]
CN1C(=O)CN=C(c2ccccc2)c2cc([N+](=O)[O-])ccc21 | -4.14%
Cc1nc(N(C)C)nc(OC(=O)N(C)C)c1C | 5.65%

Test system: not listed separately
Assay: qHTS assay to identify small molecule antagonists of the estrogen receptor alpha (ER-alpha) signaling pathway - cell viability counter screen (AID 743074); note: nearly all actives have a fitted effect of over 45% in size
Conditions: ERalpha-bla HEK293 viability, CellTiter-Glo luminescence, 18 h; series mostly up to 69.4 µM; activity, negative = cytotoxicity: at the top concentration

Structure (SMILES) | activity, negative = cytotoxicity
CCOC(=O)NC(O)C(Cl)(Cl)Cl (stereo not drawn) | 10.9%
O=C(O)C(F)(F)C(F)(F)C(F)(F)C(F)(F)C(F)(F)C(F)(F)C(F)(F)C(F)(F)F | 16.9%
CC(Cc1ccccc1)NCc1ccccc1Cl (stereo not drawn) | 16.9%
O=S(=O)(Cl)Cl | -5.91%
O=C(N/N=C/c1ccc([N+](=O)[O-])o1)c1cc([N+](=O)[O-])cc([N+](=O)[O-])c1O | 5.88%
COC(=O)Cc1ccccc1 | -4.28%
C=CC(=O)OCC | -6.33% [at 79.1 µM]
CC(Oc1cc(Cl)c(Cl)cc1Cl)C(=O)O (stereo not drawn) | -12.5%
CC(Oc1cccc(Cl)c1)C(=O)O (stereo not drawn) | -2.04%
CCOP(=O)(SC(C)CC)N1CCSC1=O (stereo not drawn) | 19.2%
CCC(C)(C)O | -7.16%
CC1(C)CC(=O)CC(C)(C)N1[O] | 3.48%
CC(Cl)C(=O)O (stereo not drawn) | 13.2% [at 79.1 µM]
C=CCN1C[C@H](C)N([C@H](c2ccc(C(=O)N(CC)CC)cc2)c2cccc(OC)c2)C[C@H]1C | -5.72%
CC(=O)NNc1ccccc1 | -9.06%
CC(C)C1(C)N=C(c2ncccc2C(=O)O)NC1=O (stereo not drawn) | 17.1%
CCOC(=O)c1cncn1C(C)c1ccccc1 (stereo not drawn) | 9.86% [at 32.6 µM]
NC(=S)c1c(Cl)cccc1Cl | -15.2%
O=S(=O)(c1ccccc1)c1ccccc1 | -7.21%
CC(C)(C)NCC(O)c1cc(Cl)c(N)c(C(F)(F)F)c1 (stereo not drawn) | 9.53%
C[C@H](N)[C@H](O)c1ccc(O)c(O)c1 | 8.14%
N#CC(C#N)=Cc1ccc(O)c(O)c1 | 19%
C=CC(C)(CCC=C(C)C)OC(=O)c1ccccc1N (stereo not drawn) | 16% [at 79.1 µM]
CCCCCCCCCCCCCCCl | 15.2% [at 79.1 µM]
CN1C(=O)CN=C(c2ccccc2)c2cc([N+](=O)[O-])ccc21 | 10.4%
NCCc1cc(O)c(O)cc1O | 1.09%
CCCN(CCC)C(=O)Cc1c(-c2ccc(Cl)cc2)nc2ccc(Cl)cn12 | -19.1%
O=C(NC(=O)c1cc(F)c(F)cc1Cl)Nc1cc(F)ccc1N1CCC(C(=O)O)CC1 | 11.9%
Cc1nc(N(C)C)nc(OC(=O)N(C)C)c1C | 7.75%

Molecular target: Estrogen receptor (Homo sapiens) (UniProt P03372)
Assay: qHTS assay to identify small molecule agonists of the estrogen receptor alpha (ER-alpha) signaling pathway (AID 743075)
Conditions: HEK293 ER-alpha-UAS-bla, beta-lactamase FRET ratio, 18 h; series mostly up to 70.1 µM; activation: at the top concentration

Structure (SMILES) | activation
CCOC(=O)NC(O)C(Cl)(Cl)Cl (stereo not drawn) | -1.62%
O=C(O)C(F)(F)C(F)(F)C(F)(F)C(F)(F)C(F)(F)C(F)(F)C(F)(F)C(F)(F)F | 5.49%
CC(Cc1ccccc1)NCc1ccccc1Cl (stereo not drawn) | 2.73%
O=S(=O)(Cl)Cl | 0.8%
COC(=O)Cc1ccccc1 | -0.861%
C=CC(=O)OCC | -2.68% [at 79.1 µM]
CC(Oc1cc(Cl)c(Cl)cc1Cl)C(=O)O (stereo not drawn) | -5.24%
CCC(C)(C)O | 1.81%
C=CCN1C[C@H](C)N([C@H](c2ccc(C(=O)N(CC)CC)cc2)c2cccc(OC)c2)C[C@H]1C | 2.6%
CC(C)C1(C)N=C(c2ncccc2C(=O)O)NC1=O (stereo not drawn) | -1.14%
CCOC(=O)c1cncn1C(C)c1ccccc1 (stereo not drawn) | -0.251% [at 32.9 µM]
NC(=S)c1c(Cl)cccc1Cl | -0.816%
CC(C)(C)NCC(O)c1cc(Cl)c(N)c(C(F)(F)F)c1 (stereo not drawn) | 1.63%
CCOc1cccc(C2(N3CCN(c4ccccc4)CC3)CCC(C)CC2)c1 (stereo not drawn) | -2.78%
C[C@H](N)[C@H](O)c1ccc(O)c(O)c1 | 0.459%
CCCCCCCCCCCCCCCl | -1.03% [at 79.1 µM]
CN1C(=O)CN=C(c2ccccc2)c2cc([N+](=O)[O-])ccc21 | -1.92%
NCCc1cc(O)c(O)cc1O | 4.68%
CCCN(CCC)C(=O)Cc1c(-c2ccc(Cl)cc2)nc2ccc(Cl)cn12 | -2.37%
O=C(NC(=O)c1cc(F)c(F)cc1Cl)Nc1cc(F)ccc1N1CCC(C(=O)O)CC1 | -4.51%
Cc1nc(N(C)C)nc(OC(=O)N(C)C)c1C | 2.14%

Molecular target: Estrogen receptor (Homo sapiens) (UniProt P03372)
Assay: qHTS assay to identify small molecule agonists of the estrogen receptor alpha (ER-alpha) signaling pathway using the BG1 cell line (AID 743079; active = well fitted activation curve with a large enough effect in the repeat runs; note: nearly all actives have a fitted effect of over 20% in size; note: potency is the fitted concentration of half-maximal effect)
Conditions: BG1Luc4E2 cells, ERE-luciferase agonist, 22 h; series mostly up to 70.3 µM; activation: at the top concentration

Structure (SMILES) | activation | Potency
CCOC(=O)NC(O)C(Cl)(Cl)Cl (stereo not drawn) | -7.31% | 
O=C(O)C(F)(F)C(F)(F)C(F)(F)C(F)(F)C(F)(F)C(F)(F)C(F)(F)C(F)(F)F | -9.21% | 
CC(Cc1ccccc1)NCc1ccccc1Cl (stereo not drawn) |  | 26.6 µM (active)
O=S(=O)(Cl)Cl | 0.0597% | 
COC(=O)Cc1ccccc1 | -0.523% | 
C=CC(=O)OCC | -1.69% [at 95 µM] | 
CC(Oc1cc(Cl)c(Cl)cc1Cl)C(=O)O (stereo not drawn) | -11.3% | 
CCC(C)(C)O | 15.4% | 
C=CCN1C[C@H](C)N([C@H](c2ccc(C(=O)N(CC)CC)cc2)c2cccc(OC)c2)C[C@H]1C | -10% | 
C[N+]1(CCF)[C@@H]2CC[C@H]1CC(OC(=O)C(O)(c1ccccc1)c1ccccc1)C2 (stereo partly drawn) |  | 15 µM (active)
CC(C)C1(C)N=C(c2ncccc2C(=O)O)NC1=O (stereo not drawn) | -12.7% | 
CCOC(=O)c1cncn1C(C)c1ccccc1 (stereo not drawn) | -3.1% [at 32.5 µM] | 
NC(=S)c1c(Cl)cccc1Cl | -8.63% | 
CC(C)(C)NCC(O)c1cc(Cl)c(N)c(C(F)(F)F)c1 (stereo not drawn) | -5.78% | 
CCOc1cccc(C2(N3CCN(c4ccccc4)CC3)CCC(C)CC2)c1 (stereo not drawn) | 12.1% | 
C[C@H](N)[C@H](O)c1ccc(O)c(O)c1 | -10.9% | 
N#CC(C#N)=Cc1ccc(O)c(O)c1 | -6.88% | 
CCCCCCCCCCCCCCCl | 1.02% [at 95 µM] | 
NCCc1cc(O)c(O)cc1O | 2.89% | 
CCCN(CCC)C(=O)Cc1c(-c2ccc(Cl)cc2)nc2ccc(Cl)cn12 | -4.64% | 
O=C(NC(=O)c1cc(F)c(F)cc1Cl)Nc1cc(F)ccc1N1CCC(C(=O)O)CC1 | -9.96% | 
Cc1nc(N(C)C)nc(OC(=O)N(C)C)c1C | -1.21% | 
